An excerpt weighted towards active compounds, which were near 1.3% of everything screened.
Phagocytosis inh = macrophage phagocytosis inhibition; J774A.1 macrophage IgG-bead phagocytosis, imaging; inhibition, % at 5 µM; hit rate 0.07% among 110,000; AID 1029;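 active = inhibition above the mean of the plate negative controls plus 5 SD, cut at about 13% in these data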;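 also: phagocytic index as fraction of beads internalized from green versus red external bead signal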
S1P2 antag = antagonists of human S1P2 receptor; AID 736; inhibition, % at 5 µM; hit rate 0.21% among 97,000; cell-based S1P2 antagonist assay, inhibition at 5 uM; in the data active = inhibition above about 45%;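 also: CRE beta-lactamase reporter cells expressing human S1P2 stimulated with S1P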
Target sequence (O95136 whole entry, looked up): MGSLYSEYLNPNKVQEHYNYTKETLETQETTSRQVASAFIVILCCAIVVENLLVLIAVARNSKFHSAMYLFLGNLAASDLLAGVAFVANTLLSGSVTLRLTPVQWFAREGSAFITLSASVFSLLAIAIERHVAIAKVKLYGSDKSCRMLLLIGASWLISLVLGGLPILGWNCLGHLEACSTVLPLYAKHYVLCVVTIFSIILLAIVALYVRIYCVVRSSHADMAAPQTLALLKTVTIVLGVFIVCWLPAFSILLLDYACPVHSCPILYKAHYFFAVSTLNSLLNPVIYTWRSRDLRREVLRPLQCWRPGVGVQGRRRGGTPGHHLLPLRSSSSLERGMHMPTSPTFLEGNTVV
GALR2 blocker = blocks the human galanin receptor 2; GALR2-expressing cells, antagonist mode; inhibition, % at 4 µM; hit rate 0.39% among 140,000; AID 828;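 also: cells stimulated with galanin 1-16 at roughly its EC80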
Target sequence (O43603 whole entry, looked up): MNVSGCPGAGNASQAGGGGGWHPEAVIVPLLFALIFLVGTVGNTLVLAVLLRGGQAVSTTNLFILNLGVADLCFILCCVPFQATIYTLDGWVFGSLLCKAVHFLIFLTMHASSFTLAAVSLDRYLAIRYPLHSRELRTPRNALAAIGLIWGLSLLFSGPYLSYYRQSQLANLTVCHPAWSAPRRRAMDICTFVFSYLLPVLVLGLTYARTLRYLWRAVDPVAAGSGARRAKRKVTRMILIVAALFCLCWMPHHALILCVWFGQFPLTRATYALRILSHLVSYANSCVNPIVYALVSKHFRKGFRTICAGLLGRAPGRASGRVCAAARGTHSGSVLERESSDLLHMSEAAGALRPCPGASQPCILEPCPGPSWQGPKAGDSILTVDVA
GALR2 agonist = agonists of human galanin receptor 2 (GALR2); O43603; GALR2-expressing cells, agonist activation read-out; activation, % (no concentration beside the values); hit rate 0.48% among 140,000; in the data active = activation above about 5%, passing the limit was not always enough
S1P2 ag = S1P2 (human) receptor agonism | S1P2-expressing cell line, agonist reporter read-out | hit rate 0.46% among 97,000 | activation, % at 4.5 µM | O95136; in the data active = activation above about 16%
GALR2 ant conf = GALR2 (human) antagonism confirmed | shares compounds with GALR2 blocker | GALR2-expressing cells, antagonist mode, inhibition | inhibition, % at 4 µM | hit rate 60% among 480 | AID 866;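 also: cells stimulated with galanin at about its EC80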
BLA inhib ctr = inhibits beta-lactamase reporter in GALR2 antagonist counterscreen | shares compounds with GALR2 blocker | CHO NFAT-BLA reporter, beta-lactamase FRET, thapsigargin-stimulated | inhibition, % at 4.2 µM | hit rate 36% among 480;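 active = inhibition above the mean inhibition across tested compounds plus 3 SD, cut at about 27% in these data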
Of the large screens only hits and unclear results are named; the others gave an inactive call (follow-up assays come after a bar, where shown). Rule as the data show it, unless noted: active = inhibition above about 27%; inactive = the rest.

CC(/C=N/n1c(-c2ccc(Cl)cc2)n[nH]c1=S)=C\c1ccco1	none (no result: S1P2 antag, S1P2 ag)
COc1ccc(/C=C/C(=O)c2cc(F)ccc2OC(=O)c2ccc(OC)c(OC)c2)cc1OC	none (no result: S1P2 antag, S1P2 ag)
O=C(NCC(=O)N1CCCC1C(=O)O)OC1CCCCC1 (stereo not given)	none
CCSCCc1nnc(NC(=O)Nc2cccc(C(F)(F)F)c2)s1	none (no result: S1P2 antag, S1P2 ag)
CCNc1nc(NCC)n2c(SCC(=O)NC34CC5CC(CC(C5)C3)C4)nnc2n1	none (no result: S1P2 antag, S1P2 ag)
CCOC(=O)N1CCN(c2ccc(C(=O)CC)cc2F)CC1	none
C=C(C)CNC(=S)N1CCNC(=O)C1CC(=O)OC (stereo not given)	none (no result: Phagocytosis inh, S1P2 antag, S1P2 ag)
COc1ccc(S(=O)(=O)Nc2ccccc2-c2nnn(CC(=O)Nc3ccccc3OC)n2)cc1	GALR2 blocker 28 (no result: S1P2 antag, S1P2 ag) | GALR2 ant conf inactive | BLA inhib ctr inactive
O=C(O)Cc1sc(N/N=C\c2ccccc2)nc1-c1ccccc1	GALR2 blocker 29 (no result: S1P2 antag, S1P2 ag) | GALR2 ant conf inactive | BLA inhib ctr inactive
O=C1CCN2C=Nc3cccc4ccc1c2c34	GALR2 blocker 29 | GALR2 ant conf inactive | BLA inhib ctr inactive
COc1ccc(C(=O)c2sc3nc(-c4ccccc4)ccc3c2N)cc1	GALR2 blocker 32 (no result: Phagocytosis inh, S1P2 antag, S1P2 ag) | GALR2 ant conf 42 | BLA inhib ctr 49
O=C(CCCn1c(=S)[nH]c2cc3c(cc2c1=O)OCO3)N1CCc2ccccc2C1	GALR2 blocker 28 (no result: Phagocytosis inh) | GALR2 ant conf inactive | BLA inhib ctr inactive
Oc1ccc(Nc2nc3ccccc3nc2Nc2ccc(O)cc2)cc1	GALR2 blocker 32 | GALR2 ant conf 34 | BLA inhib ctr 33
N#C/C(=C\c1cccs1)c1nc2ccccc2[nH]1	GALR2 blocker 32 (no result: S1P2 antag, S1P2 ag) | GALR2 ant conf 30 | BLA inhib ctr inactive
N#CCSc1nc(-c2ccccc2)c2cc(Cl)ccc2n1	none (no result: S1P2 antag, S1P2 ag)
CCCNC(=O)c1ccc2c(c1)ncn2-c1ccccc1OC	GALR2 blocker 28 (no result: S1P2 antag, S1P2 ag) | GALR2 ant conf inactive | BLA inhib ctr inactive
CC1(C)CC(=O)C=C(NC2=CC3OC(c4ccccc4)OCC3OC2=O)C1 (stereo not given)	GALR2 blocker 69 (no result: S1P2 antag, S1P2 ag) | GALR2 ant conf 76 | BLA inhib ctr 65
COc1cccc(C(=O)c2sc(NC(C)C)nc2N)c1	GALR2 blocker 40 (no result: Phagocytosis inh, S1P2 antag, S1P2 ag) | GALR2 ant conf inactive | BLA inhib ctr inactive
COc1ccc(C2(CNC(=O)c3ccc(OCC(C)C)cc3)CCOCC2)cc1	none (no result: S1P2 antag, S1P2 ag)
c1ccc2c(c1)OCC(CNc1ncnc3sccc13)O2 (stereo not given)	GALR2 blocker 42 (no result: S1P2 antag, S1P2 ag) | GALR2 ant conf 54 | BLA inhib ctr inactive
N#Cc1c(NC(=O)/C=C/c2ccco2)sc2c1CCCC2	GALR2 blocker 31, GALR2 agonist 5.9 (no result: S1P2 antag, S1P2 ag) | GALR2 ant conf 32 | BLA inhib ctr 64
C[N+]1=C(/C=C/Nc2ccccc2Cl)C(C)(C)c2ccccc21	none (no result: S1P2 antag, S1P2 ag)
CC(Cc1cccs1)NC(=O)Nc1ccc(F)cc1 (stereo not given)	GALR2 blocker 28 | GALR2 ant conf inactive | BLA inhib ctr inactive
COc1cc(N2CCCC2)c(OC)cc1/C=C(/C#N)c1ccc(F)cc1	none (no result: Phagocytosis inh)
COc1cc(C(=S)N2CCCC2)cc(Cl)c1OCC(=O)Nc1ccc(C)cc1C	none (no result: S1P2 antag, S1P2 ag)
Cc1nn(C)c(C)c1N1C(=O)c2cccc3c(Br)ccc(c23)C1=O	GALR2 blocker 29 (no result: Phagocytosis inh) | GALR2 ant conf 30 | BLA inhib ctr inactive
N#Cc1c(-c2ccccc2F)cc(C2CC2)nc1SCC(=O)c1cccs1	GALR2 blocker 28 (no result: S1P2 antag, S1P2 ag) | GALR2 ant conf 32 | BLA inhib ctr 32
N#CC(C#N)=C1C=CC=CN1/C(=C\c1ccco1)C(=O)c1ccc(-c2ccccc2)cc1	GALR2 blocker 28 (no result: S1P2 antag, S1P2 ag) | GALR2 ant conf 41 | BLA inhib ctr 33
COCCCN(C(=O)c1ccco1)c1nc(-c2cc(OC)ccc2OC)cs1	GALR2 blocker 85 | GALR2 ant conf inactive | BLA inhib ctr inactive
C=C1C(=O)[C@@]23[C@H](O)C[C@@H]4C(C)(C)CC[C@H](O)[C@@]4(C)[C@@H]2CC[C@@H]1[C@H]3O	GALR2 blocker 38 (no result: Phagocytosis inh, S1P2 antag, S1P2 ag) | GALR2 ant conf 38 | BLA inhib ctr 58
O=C1c2ccccc2C(=O)N1/N=C/c1ccc(O)c(O)c1	none (no result: S1P2 antag, S1P2 ag)
CCc1ccc2c(c1)C1(NN=C(c3cccc4ccccc34)S1)C(=O)N2 (stereo not given)	GALR2 blocker 29 (no result: Phagocytosis inh) | GALR2 ant conf inactive | BLA inhib ctr inactive
O=C(Oc1ccccc1/C=C\C(=O)c1cc2ccccc2o1)c1ccccc1	GALR2 blocker 27 (no result: S1P2 antag, S1P2 ag) | GALR2 ant conf inactive | BLA inhib ctr inactive
CC1=NOC(=O)/C1=C\c1ccc(-c2cc(Cl)ccc2Cl)o1	none
COc1cc2c(cc1OC)C(C(=O)Nc1ccc3c(c1)OCCO3)C1c3ccccc3CCN1C2=O (stereo not given)	none (no result: Phagocytosis inh)
COc1ccccc1NC(=O)Cc1nn(C)c(=O)c2ccccc12	GALR2 blocker 35 | GALR2 ant conf 40 | BLA inhib ctr inactive
CCOc1ccc(C(=O)C(CCC(CN(C)C)C(=O)c2ccc(OCC)cc2)CN(C)C)cc1 (stereo not given)	GALR2 blocker 39 (no result: Phagocytosis inh, S1P2 antag, S1P2 ag) | GALR2 ant conf 28 | BLA inhib ctr 30
O=C1COc2ccc(C(=O)c3ccccc3C(=O)NCc3ccccc3)cc2N1	none
Nc1c(C(=O)Nc2ccccc2F)sc2nc(-c3ccco3)ccc12	GALR2 blocker 31 | GALR2 ant conf inactive | BLA inhib ctr inactive
O=[N+]([O-])c1cc(C=Nc2ccc3ccccc3c2)ccc1Br	GALR2 blocker 33 (no result: S1P2 antag, S1P2 ag) | GALR2 ant conf inactive | BLA inhib ctr inactive
Cc1cccc(CN(CC(=O)N/N=C/c2cccs2)S(=O)(=O)c2ccc(Cl)cc2)c1	none (no result: Phagocytosis inh)
CC(=O)c1nn(-c2ccc(Br)cc2)cc1C(=O)c1ccco1	none (no result: Phagocytosis inh)
CCC1(C)Cc2c(sc3nnn(Cc4ccccc4Cl)c(=O)c23)CO1 (stereo not given)	none (no result: Phagocytosis inh)
COc1ccc(CCNC(=O)C(C(=O)c2ccc(F)cc2)n2ccccc2=O)cc1OC (stereo not given)	none (no result: S1P2 antag, S1P2 ag)
Cc1cc(C)n(-c2nc(NCC(C)O)c3c4c(sc3n2)COC(C)(C)C4)n1 (stereo not given)	none
CN(/N=C\c1ccc(O)c(O)c1)c1nc(-c2ccccc2)cc(-c2ccccc2)n1	GALR2 blocker 47 (no result: S1P2 antag, S1P2 ag) | GALR2 ant conf 64 | BLA inhib ctr 81
CCN(CC)CCCNc1cc2n(c(=O)n1)CCc1cc(OC)c(OC)cc1-2	none
Fc1ccccc1-c1csc(=Nc2cccnc2)n1CCCn1ccnc1	none (no result: S1P2 antag, S1P2 ag)
CC(Cc1ccccc1)C(=O)NCc1ccncc1 (stereo not given)	none (no result: Phagocytosis inh, S1P2 antag, S1P2 ag)
CCN(CCC(=O)Nc1cc([N+](=O)[O-])ccc1OC)Cc1ccccc1	none (no result: S1P2 antag, S1P2 ag)
O=C(N=C1c2ccccc2CN1c1ccc(F)c(Cl)c1)c1cccnc1Cl	none (no result: S1P2 antag, S1P2 ag)
Cc1nn(C)c(C)c1N1C(=O)c2cccc3c(N)ccc(c23)C1=O	GALR2 blocker 32 (no result: S1P2 antag, S1P2 ag) | GALR2 ant conf inactive | BLA inhib ctr inactive
CCCCCCCCNc1ncnc2ccccc12	S1P2 antag 78, GALR2 blocker 39 | GALR2 ant conf 54 | BLA inhib ctr inactive
COc1ccccc1-n1c(SCC(=O)c2ccc(O)cc2O)nc2cc([N+](=O)[O-])ccc21	none (no result: Phagocytosis inh, S1P2 antag, S1P2 ag)
CC1(C)CC(=O)/C(=C\c2cccc([N+](=O)[O-])c2)C(C)(C)N1	GALR2 blocker 27 (no result: S1P2 antag, S1P2 ag) | GALR2 ant conf 34 | BLA inhib ctr inactive
COc1ccc(C(=O)C(CCCCC(CN(C)C)C(=O)c2ccc(OC)cc2)CN(C)C)cc1 (stereo not given)	none (no result: Phagocytosis inh)

Source: PubChem BioAssay
